Assay outcomes (PubChem BioAssay)
The list is not random: actives were taken first. Their share in the collection is about 1.6%.
Wee1 stabilizer = blocks degradation of human Wee1 kinase. P30291. HeLa Luc-Wee1K328M stability, luciferase luminescence; 100% = proteasome inhibitor MG132 effect. reporter increase, % at 5 µM. 220,000 compounds, 1.2% hits. AID 1321;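 active = activation above the mean of all tested compounds plus 3 SD, set per screening run, cut at about 8.8% in these data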;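 also: cells exposed to compound for 20 h before luminescence read; 0% = DMSO alone and 100% = MG132 at 30 µM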
p97 inhibitor = blocks human p97 ATPase activity; P55072; recombinant p97 ATPase, Kinase-Glo ATP luminescence, 3 h; inhibition, % at 8 µM; 220,000 compounds, 0.42% hits; in the data active = inhibition above about 15%;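 also: 0% = DMSO vehicle and 100% = wells lacking enzyme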
Target sequence (P55072 whole entry, looked up): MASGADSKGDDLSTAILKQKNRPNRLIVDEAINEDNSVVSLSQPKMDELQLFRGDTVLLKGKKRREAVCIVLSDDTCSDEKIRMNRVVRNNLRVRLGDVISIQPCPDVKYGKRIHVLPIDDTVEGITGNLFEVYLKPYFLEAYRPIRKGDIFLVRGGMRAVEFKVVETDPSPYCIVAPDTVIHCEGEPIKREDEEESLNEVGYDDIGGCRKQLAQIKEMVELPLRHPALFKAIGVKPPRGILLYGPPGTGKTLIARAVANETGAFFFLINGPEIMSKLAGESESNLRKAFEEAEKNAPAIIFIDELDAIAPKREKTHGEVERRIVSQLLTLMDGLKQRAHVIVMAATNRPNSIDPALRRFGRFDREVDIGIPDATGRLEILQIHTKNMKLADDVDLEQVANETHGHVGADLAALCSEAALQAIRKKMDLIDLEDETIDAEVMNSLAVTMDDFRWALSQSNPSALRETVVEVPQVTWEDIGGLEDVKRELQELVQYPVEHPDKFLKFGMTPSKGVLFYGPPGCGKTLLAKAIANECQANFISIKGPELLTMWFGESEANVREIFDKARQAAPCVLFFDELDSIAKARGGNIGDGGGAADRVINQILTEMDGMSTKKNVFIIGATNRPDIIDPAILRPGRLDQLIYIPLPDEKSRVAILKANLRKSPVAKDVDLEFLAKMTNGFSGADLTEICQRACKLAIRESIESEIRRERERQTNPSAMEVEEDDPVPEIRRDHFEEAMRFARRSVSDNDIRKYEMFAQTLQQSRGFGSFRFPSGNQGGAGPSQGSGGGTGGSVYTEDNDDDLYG
DTT redox prof = compounds producing H2O2 with reducing agent – biochemical, NIH compound library profiling, artefact control for MLSCN library redox annotation, primary screen; DTT-dependent redox cycling H2O2, phenol red/HRP absorbance; 100% = 100 µM peroxide control, 0% = buffer; activation, % at 10 µM; 200,000 compounds, 0.03% hits; AID 878;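 active = activation of at least 50% relative to the plate's high and low controls in the primary single-dose screen; inactive = activation below 50%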;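 also: compound incubated with DTT at 0.8 mM final as the reducing agent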
HSV replic up = HSV replication enhancement; HSV replication augmentation in cells, fold increase; maximum fold increase; 220,000 compounds, 0.005% hits; AID 1956; in the data active = maximum fold increase above about 1.5; tested in PC3 cells
Hsp70 activator = transcriptional activators of Hsp70 | activation, % at 10 µM | 200,000 compounds, 0.04% hits | HeLa Hsp70 promoter luciferase reporter, luminescence; scaled: vehicle 0, proteasome-inhibitor control 100%;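 active = activation above the mean across all tested compounds plus 3 SD, cutoff set per campaign, cut at about 5.5% in these data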;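 also: 100% = MG132 at 30 µM as the positive control and 0% = DMSO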
Starred values were filed as active, the others as inactive; i = inactive; ? = inconclusive; / = not tested or not shown; ! = not confirmed by another sample.

SMILES | Wee1 stabilizer | p97 inhibitor | DTT redox prof | HSV replic up | Hsp70 activator
CCOCCCNC(=O)c1c(N)n(-c2ccc3c(c2)OCO3)c2nc3ccccc3nc12 | 9.4* | 4 | / | i | /
CCOC(=O)C1(Cc2cccc(F)c2)CCN(CC(O)CO)CC1 (configuration not stated) | 10* | 4 | / | i | /
COc1ccc(O)c(/C=N/NC(=S)Nc2cccnc2)c1 | 2 | 6 | -1 | i | 0
CC(=O)Nc1cccc(C(=O)NCC2(N3CCCCC3)CCCCC2)c1 | 5 | 1 | 0 | i | 0
N/C(=N\OC(=O)c1ccc(=O)n(Cc2ccccc2)c1)c1ccccn1 | -5 | 0 | 0 | i | 0
COc1ccccc1/C=C(\NC(=O)c1ccc(OC)c(OC)c1)C(=O)Nc1cc([N+](=O)[O-])ccc1C | 10* | 4 | 0 | i | 0
O=C(CSc1nnc(CNc2ccc(F)cc2)n1CC1CCCO1)Nc1ccccc1 (configuration not stated) | 1 | 2 | 1 | i | 0
CCc1ccc2[nH]c(O)c(N=Nc3nc(-c4ccccc4)cs3)c2c1 | 9.7* | 5 | 2 | i | 0
O=C(COc1nsnc1N1CCOCC1)Nc1ccc(Cl)cc1 | -2 | -4 | 0 | i | 0
Cn1cccc1-c1nc2ccc(NC(=O)c3ccco3)cc2[nH]1 | 0 | -6 | 0 | i | 0
CCCOc1ccc(C(C)=O)cc1CSCCC#N | 0 | -4 | 1 | i | 0
CCc1ccc(-c2ccc(SCc3ccccn3)nn2)cc1 | 9.1* | 0 | -1 | i | 0
Fc1ccc(-c2nc(-c3cnccn3)no2)c(Cl)c1 | 9.4* | -8 | / | i | /
CCOC(=O)c1sc2nc(-c3cccnc3)ccc2c1N | 9.3* | 5 | 0 | i | 0
COc1ccccc1/C=N/NC(=O)c1ccc(CN2C(=O)c3cccc4cccc2c34)cc1 | 9.0* | 1 | / | i | /
COc1ccc(OCc2nnc(SCC(=O)NNC(=O)c3ccc(C)cc3)n2C)cc1 | 2 | 11 | 0 | i | 0
CCOC(=O)C(=CNc1ccc(Oc2cccnc2)nc1)C(=O)OCC | 9.9* | -1 | / | i | /
Cc1cccc(-c2nsc(SCC(=O)NCC3CCCO3)n2)c1 (configuration not stated) | 9.5* | 2 | 0 | i | 0
O=C(c1ccccc1)N1CCN(c2ccc([N+](=O)[O-])c(NCC3CCCO3)c2)CC1 (configuration not stated) | 11* | -3 | 0 | i | 0
COc1cc2c(cc1OC)C(C)N(S(=O)(=O)c1cn(C)cn1)CC2 (configuration not stated) | 9.4* | 5 | / | i | /
Nc1c(C(=O)N/N=C/c2ccc(Cl)cc2)cnn1-c1ccccc1 | -2 | -2 | / | i | /
O=C(NC1CCCC1)C(=O)N(c1ccccc1F)C(C(=O)NCC1CCCO1)c1cccs1 (configuration not stated) | -2 | 4 | 0 | i | 0
CCOC(=O)c1[nH]c2ccc(OC)cc2c1NC(=O)CCN1CCC(C)CC1 | 4 | -4 | 0 | i | 0
CCC(/C=N/NC(=O)C1COc2ccccc2O1)CC (configuration not stated) | 2 | -1 | 0 | i | 0
COc1ccc(-c2nnc(SCc3ccccn3)n2C)cc1 | 6 | 2 | 1 | i | 0
SMILES | Wee1 stabilizer | p97 inhibitor | DTT redox prof | HSV replic up | Hsp70 activator
Nc1cccc2c1C(=O)N(C(=O)/C=C/c1cccc(F)c1)C2=O | 4 | 2 | 0 | i | 0
Cc1[nH]c2ccccc2c1Cc1nnc(SCc2ccccc2)o1 | 4 | -3 | -2 | i | 0
Cc1nn(-c2ccccc2)c(Cl)c1/C=C1\SC(=S)N(C)C1=O | 15* | 0 | 2 | i | 0
Cc1cc([N+](=O)[O-])nn1CCCC(=O)Nc1ccc(Cl)cc1Cl | -1 | 4 | -1 | i | 0
CC(C)c1ccc(/C=C2\SC(N3CCOCC3)=NC2=O)cc1 | 9.2* | -2 | / | i | /
CN1CCN(C(=O)c2ccc(CSc3nc4ccncc4n3Cc3ccc(F)cc3)cc2)CC1 | 0 | 16* | 0 | i | 0
CC(SC1=NCCS1)C(=O)Nc1nnc(-c2ccc(Cl)cc2)s1 (configuration not stated) | 0 | -3 | 0 | i | 0
O=C(NCCC(c1ccccc1)c1ccccc1)c1cnc2sccn2c1=O | 11* | -5 | -1 | i | 0
CCOC(=O)C(C)On1c(-c2ccccc2)nc2ccc([N+](=O)[O-])cc21 (configuration not stated) | 1 | -6 | 0 | i | 0
CCOc1cc(C(=O)Nc2ccccc2N2CCN(S(C)(=O)=O)CC2)cc(OCC)c1OCC | -2 | -5 | 0 | i | 0
Oc1c(N=Nc2ccccc2)sc2ccccc12 | 9.8* | -9 | / | ? | /
Cc1cccc(-c2nsc(SCC(=O)NCc3ccco3)n2)c1 | -1 | 1 | 2 | i | 0
C[C@H](NC(=O)OC(C)(C)C)C(=O)N/N=C/C1=Cc2ccccc2OC1 | 9.7* | 11 | / | i | /
Cc1ccc(CN2CCNC(=O)C2CC(=O)NC2CCCCCC2)o1 (configuration not stated) | -1 | -1 | -1 | i | 0
O=C1CSC(=S)N1/N=C/C=C/c1ccccc1 | -2 | -5 | -1 | i | 0
O=C(CNC(=O)c1ccco1)OCc1cccc(Cl)c1 | 9.4* | -1 | 2 | i | 0
O=C(c1ccco1)N1N=C2CCCCCC2C1(O)C(F)(F)F (configuration not stated) | 11* | 0 | 0 | i | 0
CNc1ncc(C(=O)c2ccc(Cl)cc2)s1 | 9.6* | -3 | -3 | i | 0
CCC(C(=O)NC1CCCC1)N(C(=O)Cn1nnc(-c2ccc(C)o2)n1)c1cnc2ccccc2c1 (configuration not stated) | 9.8* | -5 | 0 | i | 0
O=C(NNC(=O)C1CC1c1ccccc1)c1cccc([N+](=O)[O-])c1 (configuration not stated) | 11* | 5 | 0 | i | 0
Cc1ccccc1NCC(=O)N/N=C\c1ccc2c(c1)OCO2 | 3 | 2 | 0 | i | -1
CSc1nnc(-c2cccc(NC(=O)c3ccccc3)c2)n1C | 9.4* | -1 | / | i | /
C=CCNC(=O)C1CCN(S(=O)(=O)c2ccccc2)CC1 | 1 | -7 | -1 | i | 0
O=C(CC1C(=O)OCN1C(=O)OCc1ccccc1)OCC(=O)c1ccccc1 (configuration not stated) | 0 | 2 | 2 | i | 0
CC(C)CCNC(=O)C(C)N(Cc1ccc(F)cc1)C(=O)c1ccc(CN2CCCCC2)o1 (configuration not stated) | 2 | -5 | 0 | i | -1
